Screens: PubChem, several laboratories
An excerpt weighted towards active compounds, which were near 2.6% of everything screened.
Granule exo inh: LAMP-1 surface exposure blockers, TALL-104 cells – cell-based, flow cytometry, MLPCN library, primary screen; TALL-104 LAMP-1 surface exposure; cells stimulated with thapsigargin and PMA; inhibition, % at 10 µM; 0.66% of 360,000 active; AID 651702, 2012;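 active = inhibition above about 55%, limit read from the data; inconclusive = no clear call, values can overlap the other calls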
Rce1 inhib: yeast Rce1p protease inhibitors, primary screen, biochemical, fluorescence, cell-free homogeneous; yeast membranes, quenched prenylated peptide cleavage fluorescence; calls only; 0.27% of 290,000 active;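 active = fall in fluorescence gain of 50% or more versus controls, with final raw signal at or below 3038400; inconclusive = same 50% fall but final raw signal above 3038400; inactive = fall in fluorescence gain under 50%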;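 also: plate controls were neutral control wells for no effect and wells lacking membranes for full effect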
Target sequence (Q03530 whole entry, looked up): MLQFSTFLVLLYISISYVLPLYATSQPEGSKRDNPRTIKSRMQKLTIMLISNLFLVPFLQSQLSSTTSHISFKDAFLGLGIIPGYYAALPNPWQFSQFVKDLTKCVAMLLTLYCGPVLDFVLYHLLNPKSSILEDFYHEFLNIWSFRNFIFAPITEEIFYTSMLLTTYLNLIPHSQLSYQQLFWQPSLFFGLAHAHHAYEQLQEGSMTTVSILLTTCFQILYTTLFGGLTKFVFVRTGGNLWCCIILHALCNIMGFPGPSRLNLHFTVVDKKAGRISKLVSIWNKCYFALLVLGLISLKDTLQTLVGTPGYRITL
Platelet DG rel: inhibitors of platelet dense granule secretion, primary screen, cell-based, MLPCN, human platelets; inhibition, %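 (compounds screened at 7.5 µM in platelet-rich plasma)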; 0.22% of 300,000 active; human platelet-rich plasma, SFLLRN dense granule ATP release, luminescence;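 active = mean replicate score, as percent of positive control, at or above 50; inconclusive = mean below 50 but at least one replicate at or above 50; inactive = mean and every replicate below 50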
ABHD5-PLIN5 inh: ABHD5-PLIN5 interaction inhibitors, primary screen, cell lysate, split luciferase complementation, luminescence. Perilipin-5 (Homo sapiens) + 1-acylglycerol-3-phosphate O-acyltransferase ABHD5 (Homo …. inhibition, % at 4 µM. 0.78% of 360,000 active. Split G. princeps luciferase complementation, 4 h;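 active = inhibition above the mean inhibition across every tested compound plus 3 SD, cut at about 22% in these data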;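 also: 0% = DMSO only wells and the 100% control is not disclosed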
PfM18AAP inh-1: PfM18AAP inhibitors, malaria aminopeptidase, primary screen, biochemical, QFRET, recombinant enzyme | H-Glu-NHMec fluorogenic cleavage | 1.2% of 290,000 active | inhibition, % at 7.35 µM | M18 aspartyl aminopeptidase (Plasmodium falciparum 3D7);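 active = inhibition above the campaign mean inhibition over all tested compounds plus 3 SD, cut at about 28% in these data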;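 also: 0% = plate median of test compound wells and 100% = 2 mM ZnCl2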
PfM18AAP inh-2: PfM18AAP inhibitors, malaria aminopeptidase, confirmation, biochemical, QFRET, recombinant enzyme, triplicate; 28% of 2,400 active; shares compounds with PfM18AAP inh-1; H-Glu-NHMec fluorogenic cleavage; inhibition, % at 7.35 µM;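 active = mean inhibition over replicate wells above the hit cutoff set for the earlier primary screen, cut at about 29% in these data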;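 also: 0% = median of test compound wells and 100% = 2 mM ZnCl2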
CTSL1 confirm: cathepsin L1 inhibitors, retest, confirmation, counter-screen for PFM18AAP inhibitor project, biochemical, QFRET, triplicate. 2,400 tested, under 10 active. shares compounds with PfM18AAP inh-1. inhibition, % at 5.96 µM. AID 2178, 2009. purified cathepsin L1, Z-Leu-Arg-MCA fluorescence;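 active = average inhibition across replicates above the hit cutoff set in the earlier primary screen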;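 also: 0% = median of test compound wells and 100% = Z-Phe-Ala-diazomethylketone 1 µM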
The depositor's hits bear a star; i = inactive; ? = inconclusive; / = not tested or not shown.

SMILES	Granule exo inh	Rce1 inhib	Platelet DG rel	ABHD5-PLIN5 inh	PfM18AAP inh-1	PfM18AAP inh-2	CTSL1 confirm
CO/N=C(\C(=O)O)c1csc(NN=C(C)C)n1	-4	i	-1	-7	41*	-16	-4
Fc1ccc(N=c2ssnc2Cl)c(F)c1	3	i	0	-3	32*	-46	-1
CC(C)OCCCNC(=O)CN1C(=O)COc2ccc(S(=O)(=O)N3CCCCCC3)cc21	-2	i	3	0	7	/	/
CCOc1ccc(NC(=O)NNC(=O)c2ccc3ccccc3c2O)cc1	23	i	-8	-8	24	/	/
Cc1nc2c(C)cccn2c1C(=O)N/N=C/c1ccccc1[N+](=O)[O-]	4	i	7	6	40*	-41	-3
COc1ccccc1NS(=O)(=O)c1cc(NC(=O)C2CC2)ccc1N1CCOCC1	/	i	0	/	42*	-27	1
COc1ccc(NC(=O)C(=O)NCCC2CCCCN2S(=O)(=O)c2cccs2)cc1 (configuration not stated)	4	i	-3	-4	/	/	/
COCCN1C=C(C(=O)OC)C(c2ccc3c(c2)OCO3)C(C(=O)OC)=C1	-3	i	-3	2	38*	-6	0
Cc1cc(C)c(C)c(C(=O)C(=O)c2ccccc2)c1	-9	/	/	-4	/	/	/
CCCn1ncc(CN2CCC(Oc3ccc(C(=O)N4CCCC4)cc3)CC2)c1C	-8	i	-2	5	-1	/	/
CCOc1ccc(C(=S)NC2CCCCC2)cc1OCC	-22	i	0	-7	37*	18	-3
O=C1CC(Nc2ccc(N3CCOCC3)cc2)C(=O)N1c1cccc(C(F)(F)F)c1 (configuration not stated)	5	i	-28	-9	10	/	/
C[C@@H]1CN([C@H](C)CO)C(=O)c2cc(Br)cnc2O[C@H]1CN(C)C(=O)c1ccccc1	0	/	/	-3	/	/	/
COc1ccc(C)cc1S(=O)(=O)N(C)CC(=O)NCc1ccco1	2	i	-8	9	0	/	/
O=C(CCN1CCCCC1)NNC(=S)NC(=O)c1ccc(Br)cc1	2	i	13	0	9	/	/
Cc1cc2oc(=O)cc(-c3cc4ccccc4o3)c2cc1O	0	i	2	-8	58*	-21	-4
CCOC(=O)N1CCN(S(=O)(=O)CCNC(=O)c2ccccc2)CC1	-9	i	/	-2	/	/	/
O=C(N/N=C/c1ccc[nH]1)c1cc2ccccc2cc1O	15	i	-6	-4	39*	-45	7
COc1ccc(CCNCc2ccccc2N2CCCC2)cc1	40	i	/	-3	3	/	/
COc1cc(CNCCN2CCOCC2)ccc1OCc1c(Cl)cccc1Cl	/	i	-11	/	0	/	/
CCOC(=O)C1CCN(C(=O)Cn2cc(C(=O)OC)c3ccccc32)CC1	-3	i	8	0	1	/	/
CC(C)(C)c1cc(C(=S)N2CCN(CCO)CC2)cc(C(C)(C)C)c1O	-1	i	9	-2	36*	-7	2
N#CC1=C(N)SC(N)=C(C#N)C1Cc1ccccc1	0	i	7	-5	43*	-9	1
COc1ccc(CN2CN(c3ccc(Cl)cc3)C(=O)N(n3cnnc3)C2)cc1	0	i	12	1	51*	40*	-2
CCCCCNC(=O)C(=O)C1C(=O)Nc2ccccc21 (configuration not stated)	-6	i	-11	-1	4	/	/
SMILES	Granule exo inh	Rce1 inhib	Platelet DG rel	ABHD5-PLIN5 inh	PfM18AAP inh-1	PfM18AAP inh-2	CTSL1 confirm
O=C(NC(=S)NNC(=O)c1ccccc1O)c1ccco1	4	i	-7	3	33*	30*	2
COc1cccc(-c2cnc3c(NC(C)=O)cc(-c4ccc(S(C)(=O)=O)cc4)cn23)c1	-21	/	/	-2	/	/	/
O=C(O)c1ccc(NNC(=S)Nc2cc(C(F)(F)F)ccc2Cl)cc1	-7	i	-19	-25	35*	-30	-4
N#C/C(=C\c1ccc(-c2ccccc2)o1)C(=O)Nn1cnnc1	-3	i	1	-4	63*	54*	6
Cc1noc(C)c1S(=O)(=O)N(Cc1ccccc1)C(C)C	-2	i	17	-3	-9	/	/
CCCn1c(SCC(=O)c2c(N)n(C3CC3)c(=O)[nH]c2=O)nc2cc(S(N)(=O)=O)ccc21	-3	/	/	6	/	/	/
Cc1c(C(=O)O)nn(-c2ccccc2)c(=O)c1C#N	3	i	31	4	2	/	/
N#Cc1c(Cl)nsc1NN	2	i	-5	-29	39*	29*	-1
Cc1ccc(C(=O)C(NC(=O)c2ccco2)Nc2sc3c(c2C(N)=O)CCCC3)cc1 (configuration not stated)	/	i	-5	/	40*	-27	-8
O=C1C=C(Nc2cccc(O)c2)CC(c2ccco2)C1 (configuration not stated)	4	i	-3	-1	44*	-34	2
COc1ccc(NC(=O)C2CCCN2S(=O)(=O)c2cccc3nsnc23)c(OC)c1 (configuration not stated)	-7	i	2	3	-7	/	/
Cc1ccc(S(=O)(=O)N2CCN(C(=O)CSc3ccc(Cl)cc3)CC2)cc1	-1	i	-2	-7	-2	/	/
Cc1ccc(-c2nnc(N3CCCCC3)c3ccccc23)cc1	2	i	-4	1	-7	/	/
CCn1c(O)c(/C=N/n2cnnc2)sc1=S	2	i	-11	1	59*	57*	2
Cc1ccc(C(=O)N/N=C\c2ccc([N+](=O)[O-])o2)cn1	-2	i	-23	1	34*	-45	6
COCCn1c(Cc2cccn2C)nnc1SCC(=O)NCc1ccc2c(c1)OCO2	1	i	3	0	35*	-40	2
CC1CC(C)(C)CC2(C1)NC(=S)N(c1ccccc1)N2 (configuration not stated)	-1	i	-3	-16	36*	-48	-14
COc1ccc(C(=O)Cn2c(C)nc([N+](=O)[O-])c2Br)cc1	-2	i	-1	13	1	/	/
Clc1ccc(Nc2ncn[nH]2)cc1	-1	i	2	-8	34*	18	4
CC1=CC(C#N)(C#N)C(C#N)(C#N)C(c2ccccc2)N1 (configuration not stated)	/	i	4	/	8	/	/
O=C(Cc1ccccc1)Nc1ccc2c(c1)OC1(CCCC1)O2	-6	/	/	-4	/	/	/
NS(=O)(=O)c1ccc(NC(=S)NNC(=O)c2ccc(Br)o2)cc1	-2	i	-2	4	33*	-2	-1
O=C(O)Cc1sc(Nc2ccc(Cl)cc2)nc1-c1cccs1	/	i	4	/	33*	-30	1
CCC(C)OC(=O)C1=C(C)NC(=O)NC1c1ccc(F)cc1 (configuration not stated)	-4	i	0	2	8	/	/
